DT40 TDP1 CPT: DT40-hTDP1 cell growth loss with CPT; chicken DT40 Tdp1-/-;hTDP1 cells + 20 nM CPT, ATP luminescence, 48 h; Potency, µM (doses to about 46.2 µM), hits mostly inhibitors; hit rate 12% among 420,000; note: nearly all actives have a fitted effect of over 55% in size
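Cell growth measured by CellTiter-Glo luminescence after a minimum 48 h, 37 C compound exposure with 20 nM CPT in Tdp1-knockout DT40 cells stably expressing hTDP1, seeded 400/well; qHTS titration format.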
DT40 TDP1 no CPT: qHTS for Inhibitors of human tyrosyl-DNA phosphodiesterase 1 (TDP1): qHTS in cells in absence of CPT; hit rate 15% among 420,000; AID 686978, 2013; DT40 Tdp1-/- hTDP1 cells, no CPT, ATP luminescence, 48 h; Potency, µM (series often up to 46.2 µM), hits mostly inhibitors; note: nearly all actives have a fitted effect of over 55% in size
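Seeded 400 DT40-hTDP1 cells/well (vehicle DMSO, no 20 nM CPT); pinned compounds; ≥48 hr at 37 °C; CellTiter-Glo luminescence as viability measure.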
ClpP mod: qHTS Assay for Activators of ClpP. ATP-dependent Clp protease proteolytic subunit (Bacillus subtilis (strain 168)), P80244. purified B. subtilis ClpP, FRET peptide cleavage, 20 min. Potency, µM (highest dose often 57.5 µM). hit rate 1.9% among 340,000. AID 651965, 2013; active = well fitted falling curve with a large enough effect; inconclusive = small, poorly fitted or top-dose-only effect; inactive = no such curve, though single readings can be large or run the other way; note: the source files actives as falling curves though it sought activators and does not explain the sign; nearly all actives have a fitted effect of over 65% in size
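ClpP 10 microg/mL final, pH 8 Tris/KCl buffer with BSA, glycerol, Tween-20; compound pinned in; FRET-FV substrate; RT 20 min; Ex320/Em430; ΔFRET vs ADEP 5.8 microM, DMSO, no enzyme.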
TDP1 inh: inhibitors of human tyrosyl-DNA phosphodiesterase TDP1 | Potency, µM (titrated, usually from 130 µM), usual class: inhibitors | Q9NUW8 | recombinant TDP1, AlphaScreen DNA substrate cleavage | hit rate 0.28% among 350,000 | AID 485290; note: nearly all actives have a fitted effect of over 40% in size
Target sequence (Q9NUW8 whole entry, looked up): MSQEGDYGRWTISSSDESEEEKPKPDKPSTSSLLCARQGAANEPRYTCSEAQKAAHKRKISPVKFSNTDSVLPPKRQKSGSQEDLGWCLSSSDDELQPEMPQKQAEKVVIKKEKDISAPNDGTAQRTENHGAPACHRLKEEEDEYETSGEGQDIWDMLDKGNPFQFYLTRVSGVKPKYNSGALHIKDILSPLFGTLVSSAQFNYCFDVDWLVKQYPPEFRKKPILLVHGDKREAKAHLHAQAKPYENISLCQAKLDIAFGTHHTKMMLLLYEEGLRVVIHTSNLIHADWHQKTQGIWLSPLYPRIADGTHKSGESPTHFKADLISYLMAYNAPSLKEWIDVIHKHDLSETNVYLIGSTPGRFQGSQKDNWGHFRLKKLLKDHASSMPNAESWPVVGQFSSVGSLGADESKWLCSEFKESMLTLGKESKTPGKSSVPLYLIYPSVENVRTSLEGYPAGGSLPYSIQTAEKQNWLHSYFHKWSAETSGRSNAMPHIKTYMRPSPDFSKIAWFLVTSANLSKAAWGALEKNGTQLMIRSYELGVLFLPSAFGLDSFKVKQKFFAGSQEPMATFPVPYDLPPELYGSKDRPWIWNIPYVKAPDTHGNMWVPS
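Compounds were preincubated with Tdp1 (1 nM final) for 15 min at room temperature before substrate (15 nM final) started a 5 min reaction; beads (10 ug/ml final) were then added for 10 min before AlphaScreen detection.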
A number is an active result; n = inactive; u = inconclusive; x = not tested or not shown; ! = not confirmed by another sample; [ ] = remark or other dose. Most compounds without a hit are left out; they make up all but 17% or so of the library. Unless noted, calls come from the whole dose curve; as a rule, active = well fitted curve in the direction sought with a large enough effect; inconclusive = small, poorly fitted or top-dose-only effect, or another doubt; inactive = no such curve, though single readings can be large; an effect the other way counts as inactive or inconclusive.

SMILES | DT40 TDP1 CPT | DT40 TDP1 no CPT | ClpP mod | TDP1 inh
[O-][n+]1ccccc1/C=C/c1ccccc1 | n | n | n | x
COc1ccc2nc3oc(C(=O)NC4CCN(Cc5ccccc5)CC4)cc3cc2c1 | 17.8µM | 17.8µM | u | n
COc1ccc(C[C@@](C)(N)C(=O)O)cc1OC | x | x | x | n
CC(=O)N1c2ccc(S(=O)(=O)N3CCC(C(=O)N4CCN(c5ccc(Cl)cc5)CC4)CC3)cc2CC1C (stereo not drawn) | 16µM | 5.2µM | n | n
CSCC[C@H](NS(=O)(=O)c1ccc(C(C)=O)cc1)c1nnc2ccccn12 | n | n | n | 39.8µM
CCS(=O)(=O)c1nc(S(=O)(=O)c2ccc(Cl)cc2)c(NCc2ccccn2)s1 | n | n | n | n
COc1ccc(CCNC(=O)COC(=O)c2ccc(N3CCCC3=O)cc2)cc1OC | n | u | x | n
O=C1CCCCC1C(O)(C(=O)c1ccccc1)c1ccccc1 (stereo not drawn) | n | u | n | x
O=C(C1CCCCC1)N(Cc1cccnc1)c1nc2ccc(Cl)cc2s1 | u | u | n | n
COc1ccc(CCN(C)c2ncnc3sccc23)cc1OC | u | n | n | n
O=C(COn1nnc2ccc(Cl)cc21)NC1CCS(=O)(=O)C1 (stereo not drawn) | n | n | n | n
C=CCn1c(SCC(=O)NCc2ccco2)nnc1-c1ccc2ccccc2n1 | u | 18µM | n | n
Brc1ccc2ncnc(Nc3cccc4ccccc34)c2c1 | u | u | n | n
O=C(Nc1ccc(F)cc1F)C1CCN(S(=O)(=O)c2ccc3[nH]c(=O)ccc3c2)CC1 | n | n | n | n
Cc1cccc(OC(C)C(=O)Nc2ccc3c(c2)OCCO3)c1 (stereo not drawn) | n | n | x | x
COc1cc2c(cc1OC)CN(C(=O)/C=C/c1ccc([N+](=O)[O-])cc1)CC2 | 18.4µM | 16.4µM | x | n
CCC(C)Sc1cc(-c2nc3cc(C)ccn3c2NC2CCCCC2)ccc1OC (stereo not drawn) | 21µM | 21µM | u | n
CCN(CC)CCCN(C(=O)c1cccs1)c1nc(-c2ccc(OC)cc2)cs1 | 18.4µM | 20.6µM | n | n
Cc1ccccc1CC(=O)N1CCOCC1 | n | n | n | x
Cc1cccc(N2CCN(C(=O)c3nn(C)c4c3CS(=O)(=O)c3ccccc3-4)CC2)c1C | 13µM | 16µM | n | n
CC(C)NC(=O)Cn1cc(C(=O)COc2ccccc2)c2ccccc21 | n | n | n | n
Cc1nnc(Sc2cc(NCCCO)c([N+](=O)[O-])c3nonc23)s1 | 1.5µM | 2.1µM | x | n
Cc1ccsc1C(=O)N1CCc2ccccc2C1 | n | n | n | n
CCCC(=O)Nc1ccc(-c2csc(-c3cccnc3)n2)cc1 | u | 16µM | n | n
Cc1cc(OCCCC(=O)Nc2cccc(-n3cnnn3)c2)ccc1Cl | u | 11.6µM | n | n
SMILES | DT40 TDP1 CPT | DT40 TDP1 no CPT | ClpP mod | TDP1 inh
CN1C(C(=O)NCc2cccc(Br)c2)CC2Cn3c(nc4cc(Cl)c(Cl)cc43)C21 (stereo not drawn) | n | u | n | n
COc1ccc(C2c3[nH]c4ccccc4c3CCN2C(=O)c2cn3ccccc3n2)c(F)c1 (stereo not drawn) | n | u | x | n
Cc1ccc(-n2ncc3c(NC4CCCCC4)ncnc32)cc1 | u | 21µM | u | n
CCN1CCN(c2nc3c(S(=O)(=O)c4ccc(Br)cc4)nnn3c3ccsc23)CC1 | n | u | n | n
Cc1cccc(CCNC(=O)c2nn(C)c3c2CSc2ccccc2-3)c1 | n | u | n | n
FC(F)(F)c1cc(-c2ccco2)nc(-n2nnc3ccccc32)n1 | n | n | 28.2µM | n
Nc1cc(=O)[nH]c(SCC(=O)NNC(=O)c2ccccc2)n1 | n | n | n | n
Cc1ccc(Cn2c(C)c3cnn(CC(=O)N4CCN(c5ccc(F)cc5)CC4)c(=O)c3c2C)cc1 | 10.3µM | 11.6µM | n | n
O=Nc1c2cc(-c3ccccc3)[nH]nc-2c2ccccc12 | 21µM | 21µM | n | x
O=C(CN(c1ccc(Cl)c(C(F)(F)F)c1)S(=O)(=O)c1ccccc1)Nc1cccnc1 | u | 7.3µM | n | n[12.3 µM]
Cc1cccn2c(=O)c3cc(C(=O)NCCCn4ccnc4)n(C)c3nc12 | n | u | u | n
CCc1ccc(C(=O)N/N=C/c2cccc3ccccc23)nc1 | n | u | n | n
Cc1ccc(S(=O)(=O)Nc2cccc(C(=O)NCCCN3CCCC3=O)c2)cc1F | n | u | n | n
Cc1cccc(CCn2c(=O)c3ccccc3n(Cc3cccc(F)c3)c2=O)c1 | 18µM | 23µM | n | n[12.3 µM]
CCc1nc2ccc(C(=O)Nc3ccc(NC(C)=O)cc3)cn2c1N(CCC(C)C)CCN(C)C | n | n | n | x
COc1ccc2nc3ccccc3nc2c1N | u | 8.2µM | x | n
Cc1cc(NC(=O)COC(=O)c2ccc(S(=O)(=O)N3CCCc4ccccc43)cc2)no1 | 3.66µM | 3.26µM | n | n
CCc1ccc(S(=O)(=O)NCc2nc(N3CCCC3)c3cccc(C)c3n2)cc1 | n[9.04 µM] | u | x | x
CCNC(=S)NNC(=O)c1cc(-c2cccc(OC)c2)nc2ccccc12 | u | 16µM | n | n
O=S(=O)(NCC(c1ccco1)N1CCc2ccccc21)c1ccccc1 (stereo not drawn) | 23µM | 18µM | n | n[0.505 µM]
CCOC(=O)C1=C(C)NC(C)=C(C(=O)OC)C1c1cccc([N+](=O)[O-])c1 (stereo not drawn) | 11.9µM! | 15µM! | n | n
COc1ccc(Cc2nnc(NCCO)[nH]c2=O)cc1 | n | n | n | n
CCCCOc1ccc(C(=O)Nc2cccc(-c3nc4cccnc4s3)c2)cc1 | u | u | n | n
Cc1cccc(NC(=O)C(=O)NCC2CCCN2S(=O)(=O)c2ccccc2)c1 (stereo not drawn) | 14.6µM | 10.3µM | n | x
COc1ccc2c(c1)Cc1sc(NC(=O)c3cccc(C)c3)nc1-2 | u | u | n | n
SMILES | DT40 TDP1 CPT | DT40 TDP1 no CPT | ClpP mod | TDP1 inh
CCOC(=O)c1c(Nc2ccccc2)sc(/C=C2\C=Nc3ccccc32)c1O | 21µM | u | n | n
COCC1CCCN(Cc2cn(Cc3ccccc3)nc2-c2cc3ccccc3o2)C1 (stereo not drawn) | 26µM | u | n | n
N#Cc1c(NC(=O)CSc2nnnn2C2CCCCC2)sc2c1CCCC2 | u | 16µM | n | n
Cc1cc(C(=O)Nc2ccccc2C)on1 | n | n | x | x
CCOC(=O)C1=C(c2ccccc2)N=c2s/c(=C\c3cc(OC)c(OC)c(OC)c3)c(=O)n2C1c1cccs1 (stereo not drawn) | u | 6.51µM | n | n
CCC(=O)Nc1nc(C)c(-c2csc(Nc3ccc(C(=O)O)cc3)n2)s1 | n | n | x | x
OC[C@@H](O)[C@@H](O[C@@H]1O[C@H](CO)[C@H](O)[C@H](O)[C@H]1O)[C@H](O)[C@@H](O)CO | n | n | n | x

Source: PubChem BioAssay
